The supplement of paper PMC6555819

Columns and labels:
Assay in all cases: PBM binding z-score (relative to random genomic background probes); higher = stronger binding; sequences stand for … in GC…GCGATTGACAGCGTAGAATGAAGG
[1] = system: FXR:RXRa (NR concentration 270 nM, RXRa partner concentration 90 nM)
Method in brief: (§1)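 Binding z-scores take random background probes as their reference. They come from custom Agilent 4×180K protein-binding microarrays incubated 1 h with ligand-free nuclear receptor dimers, with antibodies against each partner (one per run) detecting binding. Scanned fluorescence was regression-normalized.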

[2] = system: LXRa:RXRa (NR concentration 270 nM, RXRa partner concentration 90 nM)
Method in brief: as §1

[3] = system: LXRa homodimer (NR concentration 270 nM)
Method in brief: as §1

[4] = system: LXRb:RXRa (NR concentration 270 nM, RXRa partner concentration 90 nM)
Method in brief: as §1

[5] = system: LXRb homodimer (NR concentration 270 nM)
Method in brief: as §1

[6] = system: PPARa:RXRa (NR concentration 270 nM, RXRa partner concentration 90 nM)
Method in brief: as §1

[7] = system: PPARg:RXRa (NR concentration 180 nM, RXRa partner concentration 90 nM)
Method in brief: as §1

[8] = system: PPARg:RXRa 270nM:90nM, anti-RXR (NR concentration 270 nM, RXRa partner concentration 90 nM)
Method in brief: as §1

[9] = system: PPARg:RXRa 30nM:10nM, anti-RXR (NR concentration 30 nM, RXRa partner concentration 10 nM)
Method in brief: as §1

[10] = system: PPARg:RXRa 90nM:30nM, anti-RXR (NR concentration 90 nM, RXRa partner concentration 30 nM)
Method in brief: as §1

[11] = system: PPARg:RXRa DBDmut IVT, anti-RXR (DBD mutation: RXRa K156A/R161A, NR concentration 270 nM, RXRa partner concentration 90 nM)
Method in brief: as §1

[12] = system: PPARg:RXRa IVT, anti-PPARg (NR concentration 270 nM, RXRa partner concentration 90 nM)
Method in brief: as §1

[13] = system: PPARg DBDmut:RXRa IVT, anti-PPARg (DBD mutation: PPARg1 K132A/R137A, NR concentration 270 nM, RXRa partner concentration 90 nM)
Method in brief: as §1

[14] = system: PPARg DBDmut IVT, anti-PPARg (DBD mutation: PPARg1 K132A/R137A, NR concentration 270 nM)
Method in brief: as §1

[15] = system: PPARg homodimer (NR concentration 180 nM)
Method in brief: as §1

[16] = system: PXR:RXRa (NR concentration 270 nM, RXRa partner concentration 90 nM)
Method in brief: as §1

[17] = system: PXR homodimer (NR concentration 270 nM)
Method in brief: as §1

[18] = system: RARa:RXR (NR concentration 270 nM, RXRa partner concentration 90 nM)
Method in brief: as §1

[19] = system: RARa homodimer (NR concentration 270 nM)
Method in brief: as §1

[20] = system: RARb:RXRa (NR concentration 270 nM, RXRa partner concentration 90 nM)
Method in brief: as §1

Row | Sequence | PBM binding z-score [1] | PBM binding z-score [2] | PBM binding z-score [3] | PBM binding z-score [4] | PBM binding z-score [5] | PBM binding z-score [6] | PBM binding z-score [7] | PBM binding z-score [8] | PBM binding z-score [9] | PBM binding z-score [10] | PBM binding z-score [11] | PBM binding z-score [12] | PBM binding z-score [13] | PBM binding z-score [14] | PBM binding z-score [15] | PBM binding z-score [16] | PBM binding z-score [17] | PBM binding z-score [18] | PBM binding z-score [19] | PBM binding z-score [20]
1 | CTCGAAAGGTCGGTTGAGGTGAGAATACGGATAA | 3.46 | 1.74 | -0.255 | 1.42 | 0.119 | 2.77 | 0.632 | 1.34 | 0.543 | 0.887 | -0.0519 | 0.993 | 0.334 | 0.0546 | 0.742 | 3.13 | 0.108 | 2.11 | 0.173 | 2.98
2 | GGAACGAGGACAAGTTGATAGCAGAGTTTGATGG | 0.526 | -0.33 | -0.0892 | -0.534 | -0.685 | 0.0298 | 0.641 | -0.0478 | -0.0459 | -0.0367 | 0.934 | 0.446 | -0.104 | -0.565 | -0.282 | 0.0933 | 0.0308 | 0.108 | -0.522 | 1.32
3 | AGAACTAGGGCAATGAGTTGATAGCACGGGTGGC | -0.0132 | -0.254 | -0.285 | -0.631 | -0.61 | 2.48 | 4.11 | 3.2 | 1.29 | 2.41 | 7.38 | 6.72 | 1.02 | 0.615 | 0.447 | 0.226 | 0.366 | 0.000604 | 0.238 | 1.31
4 | CAAACTAGGTCACGAAAGATCAAAGTCGAATGAC | 4.53 | 5 | 0.705 | 3.03 | 0.541 | 5.84 | 9.56 | 7.69 | 6.2 | 7.72 | 8.91 | 9.37 | 5.61 | 5.17 | 2.46 | 2.88 | 0.236 | 3.39 | 1.08 | 4.37
5 | CCTGACAGGTGAAAGGTAACTCAGTCTGGTACGC | 0.803 | 0.991 | -0.258 | 0.923 | -0.669 | 3.38 | 5.7 | 6.09 | 4 | 5.75 | 2.33 | 2.82 | -0.213 | -0.0292 | 0.546 | 0.876 | -0.396 | 1.84 | 0.115 | 1.3
6 | GCGACTGGAGCATCAGCAGGTTACCATAACTTAA | -0.588 | -0.33 | -0.742 | -0.376 | -1.27 | 0.165 | 0.329 | -0.223 | -0.632 | -0.253 | 0.414 | 0.0135 | -1.51 | -0.56 | -0.607 | -0.228 | -0.687 | 0.0402 | -1.07 | -0.26
7 | GATACTGGGTCAGCTAGAGGCCAGAGTATGGAAA | 0.906 | 0.796 | -0.487 | 0.388 | -0.812 | 2.91 | 3.87 | 3.8 | 0.981 | 2.65 | 5.49 | 5.95 | 0.246 | -0.167 | 1.24 | 1.15 | -0.114 | 2.03 | -0.28 | 3.26
